Experimental data published in PubChem BioAssay (NCI).
Values joined by “and” are separate entries in the source; they are usually repeats but may differ in a detail not shown here. Identical values can stand only once. The panel holds about 83,000 compounds, 20% with a hit somewhere; the sample as a whole holds those more often.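 Cells were grown in 96-well plates and exposed to the test compound at a single concentration for 48 hours; results are reported as percent growth, with values below 10 considered active.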 Active and inactive are the calls of the source.

Tests used:
Assay in all cases: NCI-60 one-dose screen, 48 h (100 = growth as untreated, 0 = no growth, -100 = all killed)
Conditions in all cases: 10 µM unless noted
SR leukemia = system: SR leukemia
RPMI-8226 leukemia = system: RPMI-8226 leukemia
OVCAR-8 ovarian = system: OVCAR-8 ovarian
OVCAR-5 ovarian = system: OVCAR-5 ovarian
OVCAR-4 ovarian = system: OVCAR-4 ovarian
SK-OV-3 ovarian = system: SK-OV-3 ovarian
IGROV1 ovarian = system: IGROV1 ovarian
OVCAR-3 ovarian = system: OVCAR-3 ovarian
NCI/ADR-RES ovarian = system: NCI/ADR-RES ovarian
T-47D breast = system: T-47D breast
BT-549 breast = system: BT-549 breast
MDA-MB-435 melanoma = system: MDA-MB-435 melanoma
SW-620 colon = system: SW-620 colon
MCF7 breast = system: MCF7 breast
HCT-116 colon = system: HCT-116 colon
HCC-2998 colon = system: HCC-2998 colon
KM12 colon = system: KM12 colon
HS 578T breast = system: HS 578T breast

SMILES	growth (SR leukemia)	growth (RPMI-8226 leukemia)	growth (OVCAR-8 ovarian)	growth (OVCAR-5 ovarian)	growth (OVCAR-4 ovarian)	growth (SK-OV-3 ovarian)	growth (IGROV1 ovarian)	growth (OVCAR-3 ovarian)	growth (NCI/ADR-RES ovarian)	growth (T-47D breast)	growth (BT-549 breast)	growth (MDA-MB-435 melanoma)	growth (SW-620 colon)	growth (MCF7 breast)	growth (HCT-116 colon)	growth (HCC-2998 colon)	growth (KM12 colon)	growth (HS 578T breast)
Cn1c(=O)n(-c2ccc(C(C)(C)C#N)cc2)c2c3cc(-c4cnc5ccccc5c4)ccc3ncc21	2.04% (active) and -5.13% (active)	8.42% (active)	1.15% (active) and -10.2% (active)	10.4% (inactive) and 19.4% (inactive)	-5.93% (active) and 0.981% (active)	-28.9% (active) and -13% (active)	-12.3% (active) and -27.9% (active)	13.7% (inactive) and -10.6% (active)	1.89% (active) and -0.868% (active)	-12.2% (active) and -4.13% (active)	-8.12% (active) and -14.5% (active)	2.94% (active) and 5.92% (active)	8% (active) and 3.15% (active)	4.64% (active) and -3.88% (active)	16.8% (inactive) and 13% (inactive)	1.76% (active) and 7.09% (active)	3.33% (active) and -9.75% (active)	
O=CC(O)C(O)C(O)CO (centres undefined)	109% (inactive) and 89.6% (inactive)	81.9% (inactive) and 122% (inactive)	110% (inactive) and 106% (inactive)	57.6% (inactive) and 97.7% (inactive)	101% (inactive) and 114% (inactive)	116% (inactive) and 101% (inactive)	105% (inactive)	106% (inactive)	-41.1% (active) and 106% (inactive)		104% (inactive)	112% (inactive) and 109% (inactive)	107% (inactive) and 104% (inactive)	97.5% (inactive) and 94.6% (inactive)	112% (inactive) and 102% (inactive)	101% (inactive)	103% (inactive) and 102% (inactive)	98.4% (inactive) and 106% (inactive)
Oc1ccccc1/C=N\NC(=S)N/N=C/c1ccccc1O	20% (inactive) and 21.9% (inactive)	29.3% (inactive) and 40.7% (inactive)	35.6% (inactive) and 23.4% (inactive)	59.2% (inactive) and 59.6% (inactive)	25.7% (inactive)	46.5% (inactive) and 58.9% (inactive)	20.9% (inactive) and 34.5% (inactive)	14.1% (inactive) and 23% (inactive)		48.4% (inactive) and 51.6% (inactive)	47.3% (inactive) and 49.8% (inactive)	56.3% (inactive) and 44.2% (inactive)	47.5% (inactive) and 50.7% (inactive)	25.6% (inactive) and 26.8% (inactive)	28% (inactive) and 22.9% (inactive)		39% (inactive) and 28.2% (inactive)	98.4% (inactive) and 73.4% (inactive)
Cc1ccc(S(=O)(=O)NCN2C(=O)c3ccccc3C2=O)cc1	101% (inactive)	103% (inactive)	108% (inactive)	110% (inactive)	96.7% (inactive)	98.4% (inactive)		113% (inactive)	110% (inactive)	110% (inactive)	101% (inactive)	111% (inactive)	108% (inactive)	95.2% (inactive)	98.5% (inactive)	99.4% (inactive)	110% (inactive)	108% (inactive)
CC1=CCC2CC1C2(C)C (centres undefined)	96.9% (inactive) and 91.4% (inactive)	137% (inactive) and 120% (inactive)	97.7% (inactive) and 95.8% (inactive)	80.1% (inactive) and 74.2% (inactive)	112% (inactive) and 109% (inactive)	114% (inactive) and 99% (inactive)	35.4% (inactive)	89.2% (inactive) and 95.1% (inactive)	102% (inactive) and 81.8% (inactive)		71.6% (inactive) and 68.8% (inactive)	98.3% (inactive) and 94.2% (inactive)	101% (inactive) and 103% (inactive)	98.1% (inactive) and 91.6% (inactive)	92.2% (inactive)		100% (inactive) and 110% (inactive)	81.8% (inactive)
CC(=O)Nc1cccc2c1CCCC2	104% (inactive) and 109% (inactive)	88.8% (inactive) and 99% (inactive)	86.5% (inactive) and 104% (inactive)	98.8% (inactive) and 105% (inactive)	106% (inactive) and 107% (inactive)	89% (inactive) and 92.3% (inactive)	119% (inactive) and 96.2% (inactive)	107% (inactive) and 108% (inactive)		92.7% (inactive)	97% (inactive)	103% (inactive) and 110% (inactive)	108% (inactive) and 107% (inactive)	92.1% (inactive) and 91.2% (inactive)	97.5% (inactive) and 102% (inactive)	99.8% (inactive) and 95.3% (inactive)	102% (inactive) and 103% (inactive)	92.8% (inactive) and 110% (inactive)
O=S(=O)(Nc1ccccc1)C1CCCCC1	92.1% (inactive) and 90.5% (inactive)	93.9% (inactive) and 106% (inactive)	110% (inactive) and 108% (inactive)	107% (inactive) and 104% (inactive)	108% (inactive) and 117% (inactive)	107% (inactive) and 103% (inactive)		111% (inactive) and 104% (inactive)	112% (inactive) and 105% (inactive)	116% (inactive) and 105% (inactive)	121% (inactive)	107% (inactive) and 102% (inactive)	106% (inactive) and 107% (inactive)	94.2% (inactive) and 104% (inactive)	99.6% (inactive) and 107% (inactive)		106% (inactive) and 112% (inactive)	123% (inactive) and 108% (inactive)
COc1ccc(S(=O)(=O)N2CCOCC2)cc1NC(=O)c1[nH]c(C)c2c1CCCCC2=O	113% (inactive) and 64.4% (inactive)	104% (inactive) and 21.5% (inactive)	99.6% (inactive) and 61.7% (inactive)	102% (inactive) and 66.8% (inactive)	114% (inactive) and 59.2% (inactive)	103% (inactive)	108% (inactive) and 47.1% (inactive)	111% (inactive) and 68% (inactive)			116% (inactive) and 102% (inactive)	105% (inactive) and 35.8% (inactive)	103% (inactive) and 67.5% (inactive)	91.1% (inactive) and 27.6% (inactive)	109% (inactive) and 101% (inactive)	102% (inactive) and 69.8% (inactive)	110% (inactive) and 65% (inactive)	91.8% (inactive) and 23.1% (inactive)
CCOC(=O)C(C(=O)OCC)C(c1ccccc1)N1CCN(c2ccccc2)CC1 (centres undefined)	97.9% (inactive) and 101% (inactive)	102% (inactive) and 103% (inactive)	101% (inactive) and 90.3% (inactive)	112% (inactive) and 111% (inactive)	102% (inactive) and 113% (inactive)	115% (inactive) and 108% (inactive)		123% (inactive) and 120% (inactive)	107% (inactive)	108% (inactive) and 98.7% (inactive)	103% (inactive) and 104% (inactive)	102% (inactive) and 100% (inactive)	113% (inactive) and 111% (inactive)	97.8% (inactive) and 97.5% (inactive)	98.3% (inactive) and 99.3% (inactive)	114% (inactive) and 111% (inactive)	111% (inactive) and 98.6% (inactive)	103% (inactive) and 104% (inactive)
